Source: PubChem BioAssay (The Scripps Research Institute Molecular Screening Center)
SRC2 TRFRET art – TR-FRET signal artefacts, primary screen, artefact control for PPARgamma SRC-2 agonist project, biochemical | AID 1049, 2008 | TR-FRET ratio at 8 µM | 200,000 tested, 0.4% active | TR-FRET artefact counter-screen; stronger effect = higher value
PPARg SRC2 recr – agonists of PPARg-SRC-2 recruitment, primary screen, biochemical, HTS; Peroxisome proliferator-activated receptor gamma (Homo sapiens), P37231; PPARgamma LBD-SRC-2 recruitment; activation, % at 8 µM; 200,000 tested, 0.34% active; AID 1032, 2008; in the data active means activation above about 22%
SRC1 TRFRET art – TR-FRET detection interference compounds, primary screen, artefact control for PPARgamma SRC-1 recruitment agonists, biochemical, TR-FRET emission ratio; TR-FRET detection artefact counter-screen; stronger effect = higher value; TR-FRET ratio at 8 µM; 99,000 tested, 0.34% active; in the data active means TR-FRET ratio above about 2300
PPARg SRC1 recr – PPARgamma agonists recruiting SRC-1 coactivator, primary screen, biochemical | PPARgamma-SRC-1 coactivator recruitment biochemical assay | activation, % at 8 µM | 200,000 tested, 0.41% active | AID 631, 2007; in the data active means activation above about 19%
PPARg SRC-3 ag – PPARgamma agonists recruiting SRC-3 coactivator, primary screen, biochemical; Peroxisome proliferator-activated receptor gamma (Homo sapiens), P37231; biochemical PPARgamma/SRC-3 coactivator recruitment assay; activation, % at 8 µM; 200,000 tested, 0.26% active; AID 731, 2007; in the data active means activation above about 23%
SRC3 TRFRET art – TR-FRET detection interference compounds, artefact control for PPARgamma SRC-3 recruitment agonists, biochemical, TR-FRET ratio. TR-FRET artefact counter-screen, PPARgamma/SRC-3 format; stronger effect = higher value. TR-FRET ratio at 8 µM. 99,000 tested, 0.39% active. AID 1048, 2008
PPARg SRC2 conf – agonists of PPARgamma SRC-2 coactivator recruitment, confirmation, biochemical, HTS; biochemical SRC-2 recruitment by PPARgamma; shares compounds with PPARg SRC-3 ag; 790 tested, 52% active; activation, % at 8 µM; in the data active means activation above about 22%
PPARg SRC1 ag – PPARgamma agonists recruiting SRC-1 coactivator, confirmation, biochemical; shares compounds with PPARg SRC-3 ag; activation, % at 8 µM; AID 1300, 2008; PPARgamma–SRC-1 coactivator recruitment biochemical assay; 790 tested, 43% active; in the data active means activation above about 20%
PPARg SRC3 ag – PPARgamma-driven SRC-3 coactivator recruitment agonists, confirmation, biochemical; AID 1301, 2008; biochemical PPARgamma-SRC-3 coactivator recruitment, agonist mode; 790 tested, 29% active; shares compounds with PPARg SRC-3 ag; activation, % at 8 µM; in the data active means activation above about 24%
Each line names hits and unclear results; the compound was inactive in the other large screens (follow-up assays come after a bar, where shown). Most compounds without a hit are left out; they make up all but 0.84% or so of the library. Unless noted, no stated cut-off is given here; in the data, active means TR-FRET ratio above about 2000; inactive means the rest.

Cc1cccc(NP(=O)(Oc2ccccc2F)Oc2ccccc2F)c1C	SRC1 TRFRET art 2320
O=C(CSc1ccccc1)N1CCC2(CC1)OCCO2	none (no result: SRC1 TRFRET art, SRC3 TRFRET art)
O=[N+]([O-])/C=C1\NCCN1Cc1ccc(Cl)nc1	none
c1ccc2c(c1)[nH]c1cnccc12	none
CSc1ncc(/C=C2/C(=O)NC(=O)N(c3ccc(Cl)cc3)C2=O)cn1	none
Cc1cccc(N=Cc2c(O)n(-c3ccccc3C)c(=O)[nH]c2=O)c1	none (no result: SRC1 TRFRET art, SRC3 TRFRET art)
COc1ccc(C(=O)C23CN4CN(CN(C4)C2)C3)cc1	none
C=CCn1c(O)c(C=Nc2ccc(N(CC)CC)cc2)c(=O)[nH]c1=O	PPARg SRC-3 ag 26 (no result: SRC1 TRFRET art, SRC3 TRFRET art) | PPARg SRC2 conf inactive | PPARg SRC1 ag inactive | PPARg SRC3 ag inactive
Cc1c2ccncc2c(C)c2c1[nH]c1ccccc12	PPARg SRC1 recr 27
Cn1c(=O)cc(SCC(=O)N2CCC3(CC2)OCCO3)c2ccc(Cl)cc21	SRC2 TRFRET art 2539, PPARg SRC2 recr 73, PPARg SRC1 recr 50, PPARg SRC-3 ag 79 (no result: SRC1 TRFRET art, SRC3 TRFRET art) | PPARg SRC2 conf 28 | PPARg SRC1 ag inactive | PPARg SRC3 ag inactive
COc1ccc(C(=O)C(C)(C)NO)cc1	PPARg SRC-3 ag 27 (no result: SRC1 TRFRET art, SRC3 TRFRET art)
Cn1c(=O)cc(SCC(=O)N2CCC3(CC2)OCCO3)c2ccccc21	SRC2 TRFRET art 2418, PPARg SRC2 recr 39, PPARg SRC1 recr 44, PPARg SRC-3 ag 60 (no result: SRC1 TRFRET art, SRC3 TRFRET art) | PPARg SRC2 conf 33 | PPARg SRC1 ag 20 | PPARg SRC3 ag inactive
COc1ccc(-c2cc(=Nc3ccccc3)c3cc(C)ccc3o2)cc1	SRC1 TRFRET art 2615
Cc1nc2ccc(P(=O)(O)O)cc2s1	none
Cc1ccccc1-n1c(O)c(C=Nc2ccc(N(C)C)cc2)c(=O)[nH]c1=O	SRC2 TRFRET art 2050, PPARg SRC2 recr 23, PPARg SRC-3 ag 26 (no result: SRC1 TRFRET art, SRC3 TRFRET art) | PPARg SRC2 conf inactive | PPARg SRC1 ag inactive | PPARg SRC3 ag inactive
CN1CCN(C(=O)COc2ccc(-c3nc4ccccc4s3)cc2)CC1	none (no result: SRC1 TRFRET art, SRC3 TRFRET art)
